PubChem BioAssay (EPA / NIEHS)
Calls of active or inactive are those of the source. The calls were made as follows: active = hit-call score of the fitted dose curve at least 0.9, where 1 is the maximum; inactive = score below 0.9.

Columns and labels:
[1] = ATG_CRE_CIS: Attagene CIS-FACTORIAL HepG2 Assay for human cAMP Responsive Element (CRE) binding protein 3 (AID 2282926); settings: HepG2 CRE cis-reporter, Attagene multiplexed mRNA; actives raise or lower the signal
Procedure, shortened: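 HepG2 cells transiently transfected with a multiplexed reporter library (CRE-driven unit among them) were dosed for 24 h. Reporter mRNA was quantified by RT-PCR, fluorescent labelling, HpaI digestion and capillary electrophoresis, with bidirectional fitting against DMSO baseline.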

[2] = ATG_DR4_LXR_CIS: Attagene CIS-FACTORIAL HepG2 Assay for human Liver X Receptor (LXR), DR4 submotif (AID 2282929); settings: HepG2 Attagene DR4 cis-reporter, mRNA transcription; actives raise or lower the signal
Procedure, shortened: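 Cells were transfected with multiple reporter transcription units, exposed to chemicals for 24 hours, then lysed for RNA. Reporter mRNA induction was measured by RT-PCR with capillary electrophoresis detection and fitted in both directions relative to DMSO.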

[3] = ATG_AP_2_CIS: Attagene CIS-FACTORIAL HepG2 Assay for human Activator Protein 2 (AP-2) (AID 2282932); settings: HepG2 AP-2 cis-reporter, Attagene transcription factor profiling; actives raise or lower the signal
Procedure, shortened: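 HepG2, transient MRTU transfection, cis-regulated reporters; 24 h compound exposure; RNA isolated, RT-PCR, 6-FAM labelling, HpaI digest, CE fluorescence. DMSO = negative control/baseline, bidirectional fit.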

[4] = ATG_BRE_CIS: Attagene CIS-FACTORIAL HepG2 Assay for human Bone Morphogenetic Protein (BMP) Response Element (BRE) (AID 2282933); settings: HepG2 BMP response element reporter, Attagene transcription factor profiling; actives raise or lower the signal
Procedure, shortened: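 Transient MRTU transfection of human HepG2 liver cells; 24 h compound treatment; total RNA isolated, reverse-transcribed, PCR-amplified, 6-FAM labelled, HpaI-cut, capillary electrophoresis. DMSO = negative control/baseline, bidirectional fit.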

[5] = target: Transcription factor E2F1 (Homo sapiens) (UniProt Q01094); assay: ATG_E2F_CIS: Attagene CIS-FACTORIAL HepG2 Assay for human E2F Transcription Factor 1 (AID 2282935); settings: HepG2 Attagene cis-reporter, E2F reporter RNA transcripts; actives raise or lower the signal
Transcription factor E2F1 (Homo sapiens), sequence (Q01094 whole entry, looked up): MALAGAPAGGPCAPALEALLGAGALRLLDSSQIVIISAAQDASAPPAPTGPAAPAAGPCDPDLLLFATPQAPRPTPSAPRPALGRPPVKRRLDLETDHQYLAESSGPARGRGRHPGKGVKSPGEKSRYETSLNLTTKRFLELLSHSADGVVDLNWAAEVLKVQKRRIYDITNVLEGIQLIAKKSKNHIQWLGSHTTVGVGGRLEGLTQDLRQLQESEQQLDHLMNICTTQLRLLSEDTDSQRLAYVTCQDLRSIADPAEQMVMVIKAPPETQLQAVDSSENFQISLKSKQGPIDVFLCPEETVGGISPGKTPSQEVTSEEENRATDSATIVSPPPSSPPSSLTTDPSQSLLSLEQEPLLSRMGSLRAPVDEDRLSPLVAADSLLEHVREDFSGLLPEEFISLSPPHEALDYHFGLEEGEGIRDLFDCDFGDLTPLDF
Procedure, shortened: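 Cis-element reporter mRNA induction in transiently transfected HepG2, 24 h exposure. Activity fitted in both directions relative to DMSO negative control.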

[6] = ATG_E_Box_CIS: Attagene CIS-FACTORIAL HepG2 Assay for human Enhancer Box (E-box) (AID 2282936); settings: HepG2 E-box cis-reporter transcription, actives raise or lower the signal
Procedure, shortened: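 Cells: HepG2 (human liver), transient MRTU transfection. Exposure 24 h. RNA → oligo(dT) RT → PCR → 6-FAM label → HpaI → CE. Activity fitted both directions relative to DMSO.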

[7] = ATG_M_19_CIS: Attagene CIS-FACTORIAL HepG2 Assay for M19 Transcription Factor (Internal Marker) (AID 2282939); settings: HepG2 Attagene CIS-FACTORIAL M19 internal marker reporter; actives raise or lower the signal
Procedure, shortened: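 Transfect HepG2 with MRTU reporter library → dose chemical, 24 h → isolate total RNA, reverse-transcribe with oligo(dT) → PCR, 6-FAM label, HpaI cut (2 h, 37 C) → capillary electrophoresis. Bidirectional fit vs DMSO.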

[8] = ATG_Ets_CIS: Attagene CIS-FACTORIAL HepG2 Assay for human Erythroblast Transformation Specific (ETS) (AID 2282941); settings: HepG2 ETS cis-reporter transcription, actives raise or lower the signal
Procedure, shortened: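 Human HepG2 hepatoma cells were transiently transfected with promoter-driven reporter constructs and treated for 24 hours. Reporter transcripts were quantified by RT-PCR with fluorescent primer extension; bidirectional curve fitting used DMSO as reference.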

[9] = target: Hepatocyte nuclear factor 3-beta (Homo sapiens) (UniProt Q9Y261); assay: ATG_FoxA2_CIS: Attagene CIS-FACTORIAL HepG2 Assay for human Forkhead box A2 (FOXA2) (AID 2282942); settings: HepG2 cis-reporter transcription factor activity, 24 h; actives raise or lower the signal
Hepatocyte nuclear factor 3-beta (Homo sapiens), sequence (Q9Y261 whole entry, looked up): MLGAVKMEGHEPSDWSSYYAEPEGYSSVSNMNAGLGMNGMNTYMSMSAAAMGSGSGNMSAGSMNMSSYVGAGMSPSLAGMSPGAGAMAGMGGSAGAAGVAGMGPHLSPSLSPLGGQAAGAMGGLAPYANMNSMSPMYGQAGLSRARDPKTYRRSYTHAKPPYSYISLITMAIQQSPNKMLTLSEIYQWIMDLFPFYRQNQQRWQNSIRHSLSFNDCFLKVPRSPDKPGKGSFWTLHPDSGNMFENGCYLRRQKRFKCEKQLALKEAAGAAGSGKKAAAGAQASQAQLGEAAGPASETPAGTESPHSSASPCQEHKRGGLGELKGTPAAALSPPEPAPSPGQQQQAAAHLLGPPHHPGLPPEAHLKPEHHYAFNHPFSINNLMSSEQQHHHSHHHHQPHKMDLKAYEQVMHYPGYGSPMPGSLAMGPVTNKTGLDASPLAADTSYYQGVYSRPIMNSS
Procedure, shortened: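 Endogenous transcription factor activity was read in HepG2 cells carrying transiently transfected cis-promoter reporter units. After 24 h dosing, reporter mRNA was quantified by RT-PCR and capillary electrophoresis, and values fitted bidirectionally versus DMSO.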

[10] = ATG_FoxO_CIS: Attagene CIS-FACTORIAL HepG2 Assay for human Forkhead box O (FoxO) (AID 2282943); settings: HepG2 Attagene cis-reporter, FoxO element, mRNA; actives raise or lower the signal
Procedure, shortened: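 HepG2, transient MRTU transfection (cis element, endogenous TFs). Dose 24 h. TriZol RNA → oligo(dT) RT → PCR → 6-FAM primer extension → HpaI cut → CE. Gain/loss vs DMSO.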

[11] = ATG_GATA_CIS: Attagene CIS-FACTORIAL HepG2 Assay for human GATA Binding Protein (AID 2282944); settings: HepG2 GATA cis-element reporter, Attagene multiplex mRNA; actives raise or lower the signal
Procedure, shortened: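 Transient MRTU transfection, HepG2, 24 h compound exposure. Total RNA → oligo(dT) RT → PCR → 6-FAM primer extension → HpaI cut → CE. Bidirectional fit vs DMSO.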

[12] = ATG_M_32_CIS: Attagene CIS-FACTORIAL HepG2 Assay for M32 Transcription Factor (Internal Marker) (AID 2282949); settings: HepG2 Attagene cis-factorial M32 reporter, mRNA; actives raise or lower the signal;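 also: background control marker of the multiplexed CIS panel rather than a real target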
Procedure, shortened: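 Fluorescent capillary electrophoresis peaks of HpaI-digested, FAM-labelled RT-PCR reporter products give the signal. Source: transiently transfected human liver HepG2 cells, 24 h after chemical dosing; bidirectional fitting against DMSO.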

[13] = ATG_PXRE_CIS: Attagene CIS-FACTORIAL HepG2 Assay for human Pregnane X Receptor Element (PXRE) (AID 2282957); settings: HepG2 Attagene CIS-FACTORIAL PXRE reporter, mRNA; actives raise or lower the signal
Procedure, shortened: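 HepG2 cells transiently transfected with cis-regulated multiple reporter transcription units; endogenous factor activity measured as reporter mRNA 24 h after dosing. RT-PCR, fluorescent primer extension, HpaI digestion, capillary electrophoresis; bidirectional fit versus DMSO baseline.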

[14] = ATG_Sox_CIS: Attagene CIS-FACTORIAL HepG2 Assay for human SRY-box transcription factor (SOX) (AID 2282960); settings: HepG2 Attagene cis-factorial SOX reporter, mRNA; actives raise or lower the signal
Procedure, shortened: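 Transient MRTU transfection of HepG2; 24 h compound incubation; TriZol RNA, oligo(dT) RT, PCR, 6-FAM primer extension, HpaI cut, CE. Bidirectional fit, DMSO = baseline.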

[15] = target: Transcription factor Sp1 (Homo sapiens) (UniProt P08047); assay: ATG_Sp1_CIS: Attagene CIS-FACTORIAL HepG2 Assay for human Specificity Protein 1 (Sp1) (AID 2282961); settings: HepG2 Sp1 cis-reporter transcription, actives raise or lower the signal
Transcription factor Sp1 (Homo sapiens), sequence (P08047 whole entry, looked up): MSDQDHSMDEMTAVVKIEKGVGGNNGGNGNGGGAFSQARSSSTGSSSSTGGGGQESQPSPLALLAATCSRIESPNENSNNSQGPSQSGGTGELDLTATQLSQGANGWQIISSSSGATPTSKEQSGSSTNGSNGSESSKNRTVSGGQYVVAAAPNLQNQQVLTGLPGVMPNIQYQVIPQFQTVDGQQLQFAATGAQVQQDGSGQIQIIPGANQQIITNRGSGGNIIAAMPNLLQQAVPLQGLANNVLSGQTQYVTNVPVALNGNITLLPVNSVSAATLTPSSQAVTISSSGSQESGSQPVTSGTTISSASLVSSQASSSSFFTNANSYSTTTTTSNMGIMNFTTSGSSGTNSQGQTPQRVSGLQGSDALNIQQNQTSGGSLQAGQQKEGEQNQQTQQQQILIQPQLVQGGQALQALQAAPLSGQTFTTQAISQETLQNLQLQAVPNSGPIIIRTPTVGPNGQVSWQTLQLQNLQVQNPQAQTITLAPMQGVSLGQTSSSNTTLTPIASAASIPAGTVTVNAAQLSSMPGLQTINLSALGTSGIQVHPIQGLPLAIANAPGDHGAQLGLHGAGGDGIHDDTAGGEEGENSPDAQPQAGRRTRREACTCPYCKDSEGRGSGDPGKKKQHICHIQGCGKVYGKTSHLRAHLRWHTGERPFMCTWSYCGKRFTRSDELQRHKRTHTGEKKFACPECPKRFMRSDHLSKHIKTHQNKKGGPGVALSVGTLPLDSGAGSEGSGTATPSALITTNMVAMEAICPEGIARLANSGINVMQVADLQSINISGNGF
Procedure, shortened: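 Endogenous Sp1 activity was gauged in human liver HepG2 cells bearing transfected reporter units under a cis-regulating promoter. After 24 h dosing, reporter mRNA was quantified by RT-PCR with capillary electrophoresis, and activity fitted bidirectionally versus DMSO.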

[16] = ATG_SREBP_CIS: Attagene CIS-FACTORIAL HepG2 Assay for human Sterol Regulatory Element Binding (SREBP) (AID 2282962); settings: HepG2 Attagene cis-factorial SREBP reporter, mRNA; actives raise or lower the signal
Procedure, shortened: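 mRNA induction of transfected cis-promoter reporters in HepG2 cells, 24 h post-dose. Detection: RT-PCR with 6-FAM-labelled products, HpaI digest, capillary electrophoresis. DMSO served as negative control and baseline.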

[17] = target: Signal transducer and activator of transcription 3 (Homo sapiens) (UniProt P40763); assay: ATG_STAT3_CIS: Attagene CIS-FACTORIAL HepG2 Assay for human Signal Transducer and Activator of Transcription 3 (STAT3) (AID 2282963); settings: HepG2, Attagene cis-factorial STAT3 reporter transcription; actives raise or lower the signal
Signal transducer and activator of transcription 3 (Homo sapiens), sequence (P40763 whole entry, looked up): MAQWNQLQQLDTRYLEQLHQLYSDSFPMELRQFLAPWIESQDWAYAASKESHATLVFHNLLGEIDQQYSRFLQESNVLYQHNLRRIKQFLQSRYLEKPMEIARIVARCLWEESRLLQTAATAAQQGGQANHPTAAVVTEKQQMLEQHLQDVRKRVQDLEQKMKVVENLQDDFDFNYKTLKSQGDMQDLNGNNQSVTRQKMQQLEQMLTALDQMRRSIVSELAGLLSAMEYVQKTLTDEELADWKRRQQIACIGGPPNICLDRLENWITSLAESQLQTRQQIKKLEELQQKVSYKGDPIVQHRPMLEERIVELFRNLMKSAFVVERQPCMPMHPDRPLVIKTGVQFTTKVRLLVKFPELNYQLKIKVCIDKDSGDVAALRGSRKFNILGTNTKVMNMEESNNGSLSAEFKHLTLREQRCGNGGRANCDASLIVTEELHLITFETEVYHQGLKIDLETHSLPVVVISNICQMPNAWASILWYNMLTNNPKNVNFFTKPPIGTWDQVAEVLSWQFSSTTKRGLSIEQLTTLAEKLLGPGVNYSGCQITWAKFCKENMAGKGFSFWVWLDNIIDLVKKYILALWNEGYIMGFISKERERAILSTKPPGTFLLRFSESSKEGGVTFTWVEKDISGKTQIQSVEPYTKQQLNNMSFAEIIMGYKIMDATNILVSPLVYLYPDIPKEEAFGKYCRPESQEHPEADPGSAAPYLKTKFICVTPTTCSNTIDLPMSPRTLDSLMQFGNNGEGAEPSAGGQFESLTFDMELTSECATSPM
Procedure, shortened: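 Endogenous STAT3-responsive cis-element activity was read in transiently transfected HepG2 cells after 24 h treatment. Reporter transcripts were quantified via RT-PCR and capillary electrophoresis, with DMSO as negative control and bidirectional curve fitting.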

[18] = ATG_TA_CIS: Attagene CIS-FACTORIAL HepG2 Assay for human TA Basal Promoter (AID 2282964); settings: HepG2 Attagene CIS-factorial TA basal promoter reporter; actives raise or lower the signal
Procedure, shortened: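 Read-out: fluorescent reporter-transcript fragments resolved by capillary electrophoresis after RT-PCR and HpaI digestion. Source: HepG2 cells carrying transiently transfected multi-reporter cis constructs, treated 24 h. Endpoint fitted bidirectionally relative to DMSO.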

[19] = ATG_TCF_b_cat_CIS: Attagene CIS-FACTORIAL HepG2 Assay for human T-Cell-Factor with beta-catenin (TCF/b-cat) (AID 2282965); settings: HepG2 TCF/beta-catenin cis-reporter transcription, actives raise or lower the signal
Procedure, shortened: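 Endogenous transcription factor activity is captured through cis-promoter reporter constructs transiently introduced into human HepG2 liver cells. Induced reporter mRNA is measured after 24 h and fitted bidirectionally relative to DMSO.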

[20] = ATG_TGFb_CIS: Attagene CIS-FACTORIAL HepG2 Assay for human Transforming Growth Factor (TGF) (AID 2282967); settings: HepG2 Attagene CIS TGFb reporter, mRNA transcription; actives raise or lower the signal
Procedure, shortened: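 Transient MRTU transfection of HepG2 (FuGene 6). Dose 24 h. TriZol RNA, oligo(dT) RT, PCR, 6-FAM primer extension, HpaI cut, CE. Bidirectional fit, DMSO = baseline.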

CN(C)N
outcome [1]: inactive
outcome [2]: inactive
outcome [3]: inactive
outcome [4]: inactive
outcome [5]: inactive
outcome [6]: inactive
outcome [7]: inactive
outcome [8]: inactive
outcome [9]: inactive
outcome [10]: inactive
outcome [11]: inactive
outcome [12]: inactive
outcome [13]: inactive
outcome [14]: inactive
outcome [15]: inactive
outcome [16]: inactive
outcome [17]: inactive
outcome [18]: inactive
outcome [19]: inactive
outcome [20]: inactive

CCOC(=O)C1OC1(C)c1ccccc1 (stereo not given)
outcome [1]: inactive
outcome [2]: inactive
outcome [3]: inactive
outcome [4]: inactive
outcome [5]: inactive
outcome [6]: inactive
outcome [7]: inactive
outcome [8]: inactive
outcome [9]: inactive
outcome [10]: inactive
outcome [11]: inactive
outcome [12]: inactive
AC50 [13]: 100 µM (active)
outcome [14]: inactive
outcome [15]: inactive
outcome [16]: inactive
outcome [17]: inactive
outcome [18]: inactive
outcome [19]: inactive
outcome [20]: inactive

O=[N+]([O-])c1cc([N+](=O)[O-])c2ccccc2c1
outcome [1]: inactive
outcome [2]: inactive
outcome [3]: inactive
outcome [4]: inactive
outcome [5]: inactive
AC50 [6]: 10.5 µM (active)
outcome [7]: inactive
outcome [8]: inactive
outcome [9]: inactive
outcome [10]: inactive
outcome [11]: inactive
outcome [12]: inactive
AC50 [13]: 8.8 µM (active)
outcome [14]: inactive
outcome [15]: inactive
outcome [16]: inactive
outcome [17]: inactive
outcome [18]: inactive
outcome [19]: inactive
outcome [20]: inactive

O=C1Nc2ccc(Cl)cc2C(c2ccccc2)=NC1O (stereo not given)
outcome [1]: inactive
outcome [2]: inactive
outcome [3]: inactive
outcome [4]: inactive
outcome [5]: inactive
outcome [6]: inactive
outcome [7]: inactive
outcome [8]: inactive
outcome [9]: inactive
outcome [10]: inactive
outcome [11]: inactive
outcome [12]: inactive
outcome [13]: inactive
outcome [14]: inactive
outcome [15]: inactive
outcome [16]: inactive
outcome [17]: inactive
outcome [18]: inactive
AC50 [19]: 28.9 µM (active)
outcome [20]: inactive

[CH3][Sn]([Cl])([Cl])[Cl]
outcome [1]: inactive
outcome [2]: inactive
outcome [3]: inactive
outcome [4]: inactive
outcome [5]: inactive
outcome [6]: inactive
outcome [7]: inactive
outcome [8]: inactive
outcome [9]: inactive
outcome [10]: inactive
outcome [11]: inactive
outcome [12]: inactive
outcome [13]: inactive
outcome [14]: inactive
outcome [15]: inactive
outcome [16]: inactive
outcome [17]: inactive
outcome [18]: inactive
outcome [19]: inactive
outcome [20]: inactive

BrCBr
outcome [1]: inactive
outcome [2]: inactive
outcome [3]: inactive
outcome [4]: inactive
outcome [5]: inactive
outcome [6]: inactive
outcome [7]: inactive
outcome [8]: inactive
outcome [9]: inactive
outcome [10]: inactive
outcome [11]: inactive
outcome [12]: inactive
outcome [13]: inactive
outcome [14]: inactive
outcome [15]: inactive
outcome [16]: inactive
outcome [17]: inactive
outcome [18]: inactive
outcome [19]: inactive
outcome [20]: inactive

N#Cc1cccc(C#N)c1
outcome [1]: inactive
outcome [2]: inactive
outcome [3]: inactive
outcome [4]: inactive
outcome [5]: inactive
outcome [6]: inactive
outcome [7]: inactive
outcome [8]: inactive
outcome [9]: inactive
outcome [10]: inactive
outcome [11]: inactive
outcome [12]: inactive
outcome [13]: inactive
outcome [14]: inactive
outcome [15]: inactive
outcome [16]: inactive
outcome [17]: inactive
outcome [18]: inactive
outcome [19]: inactive
outcome [20]: inactive
